Measured values published in PubChem BioAssay (NCATS).
Records with an inconclusive call do not appear. Calls of active or inactive are those of the source. Calls come from the whole dose curve; as a rule, active = well fitted curve in the direction sought with a large enough effect; inconclusive = small, poorly fitted or top-dose-only effect, or another doubt; inactive = no such curve, though single readings can be large; an effect the other way counts as inactive or inconclusive.

How the values were obtained:
[1] = system: MKL-2; test: qHTS assay to identify novel small-molecules to repurpose for Merkel cell carcinoma treatment (AID 1296009); details: MCC and control cell lines, CellTiter-Glo viability, 72 h; series mostly up to 46 µM; note: nearly all actives have a fitted effect of over 60% in size
Procedure, shortened: (§1)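 72 hr, 37 degree celsius; NPC 8-pt / MIPE 11-pt dose response; compound pinned in DMSO; CellTiter-Glo, 10 min RT, luminescence; normalized to no-cell and DMSO controls.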

[2] = system: UISO; test: as above; details: MCC and control cell lines, CellTiter-Glo viability, 72 h; series mostly up to 46 µM
Procedure, shortened: as §1

[3] = system: WaGa; test: as above; details: MCC and control cell lines, CellTiter-Glo viability, 72 h; series mostly up to 46 µM
Procedure, shortened: as §1

[4] = system: C33A; test: Primary qHTS to identify gynecologic anti-cancer compounds using libraries of approved drugs and bioactive compounds (AID 1345084); details: Gynecologic cancer cell panel viability, ATPlite luminescence, 48 h; series mostly up to 57.5 µM; note: nearly all actives have a fitted effect of over 55% in size
Procedure, shortened: (§2)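 ATP-based viability (ATPlite), 1,000 cells/well, 16 h pre-incubation, 48 h compound at 37 C, 5% CO2, 15 min RT before read.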

[5] = system: CASKI; test: as above; details: Gynecologic cancer cell panel viability, ATPlite luminescence, 48 h; series mostly up to 57.5 µM
Procedure, shortened: as §2

[6] = system: Es-2; test: as above; details: Gynecologic cancer cell panel viability, ATPlite luminescence, 48 h; series mostly up to 57.5 µM
Procedure, shortened: as §2

[7] = system: HeLa; test: as above; details: Gynecologic cancer cell panel viability, ATPlite luminescence, 48 h; series mostly up to 57.5 µM
Procedure, shortened: as §2

[8] = system: Hek293T; test: as above; details: Gynecologic cancer cell panel viability, ATPlite luminescence, 48 h, control line for the selectivity index; series mostly up to 57.5 µM
Procedure, shortened: as §2

[9] = system: CAOV3; test: as above; details: Gynecologic cancer cell panel viability, ATPlite luminescence, 48 h; series mostly up to 57.5 µM
Procedure, shortened: as §2

Measured: outcome

C[C@@H]1O[C@@H](OC[C@H]2O[C@@H](Oc3c(-c4ccc(O)c(O)c4)oc4cc(O)cc(O)c4c3=O)[C@H](O)[C@@H](O)[C@@H]2O)[C@H](O)[C@H](O)[C@H]1O
not listed: [9]
inactive: all other assays above

CC(C)=CCC[C@@](C)(O)[C@H]1CC=C(C)CC1
not listed: [7]
inactive: all other assays above

NS(=O)(=O)c1cc2c(cc1C(F)(F)F)NCNS2(=O)=O
not listed: [9]
inactive: all other assays above

C=CCOc1ccccc1OCC(O)CNC(C)C (stereo unspecified)
not listed: [9]
inactive: all other assays above

O=C1c2cccc(O)c2C(=O)c2c(O)cccc21
not listed: [9]
inactive: all other assays above

CC(C)(C)NCC(O)COc1cccc2c1CCC(=O)N2 (stereo unspecified)
not listed: [9]
inactive: all other assays above

CO[C@@]1(NC(=O)C(C(=O)O)c2ccc(O)cc2)C(=O)N2C(C(=O)O)=C(CSc3nnnn3C)CO[C@@H]21 (stereo partly specified)
not listed: [9]
inactive: all other assays above
